Results taken from PubChem BioAssay (NCI).
About 83,000 compounds went through this panel and 20% of them were active in at least one assay; those are over-represented in the sample as a whole.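 A percent growth of 40 corresponds to 60% growth inhibition; 0 means no net growth; -100 means all cells died. Active threshold: below 10.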 Unmarked numbers belong to inactive results. Activity calls are given as the source filed them.

test system: SNB-19 CNS; assay: NCI-60 one-dose screen, 48 h (100 = growth as untreated, 0 = no growth, -100 = all killed); conditions: 10 µM unless noted
Protocol: Growth inhibition of the SNB-19 human tumor cell line is measured as a screen for anti-cancer activity. Cells are grown in 96 well plates and exposed to the test compound for 48 hours. Compounds are tested at a single concentration, which is 10^-5 M for most compounds. The reported endpoint is percent growth (GI% or GIPRCNT), where numbers from 0 - 100% represent growth inhibition, and numbers from -100% - 0 represent cell death. For example, a value of 40 represents 60% growth inhibition. A value of 0 means no net growth occurred over the course of the experiment. A value of -40 indicates 40% of cells at the beginning of the experiment died by the end of the experiment. A value of -100 means all cells are dead at the end of the experiment.
NCI-60 Human Tumor Cell Lines Screen was performed using the standard one-dose NCI protocol, which is described in more detail at https://dtp.cancer.gov/discovery_development/nci-60/default.htm.
Compounds with GIPRCNT values below 10 were considered active. Activity score was based on GIPRCNT using the following formula: […]
Score is 0 for GIPRCNT values of 100 or above, 50 for GIPRCNT values of 0, and 100 for GIPRCNT values of -100.

| SMILES | growth |
| --- | --- |
| COc1ccc(C2C=C(c3ccc(N)cc3)N=C3SC=CN32)cc1OC (stereo not given) | 102% |
| COc1ccc2c(c1)[nH]c(=O)c1c3cccc(F)c3cn21 | 39.1% |
| COc1ccc(C2=Nn3c(nnc3-n3nc(C)cc3C)SC2)cc1 | 46% |
| COc1ccc(/C=C(\C#N)c2cc(OC)c3c(c2)OCO3)cc1 | 37.8% |
| COC(OC)c1ccccc1 | 121% |
| CCCCN(CCCC)c1ccc(C(=N)c2ccc(N(CCCC)CCCC)cc2)cc1 | -82.8% (active) |
| C=C1CC2(OC1=O)C(=O)N(CCCN1C(=O)C3(CC(=C)C(=O)O3)c3ccccc31)c1ccccc12 (stereo not given) | 76.6% |
| C=C1CCC2C3(C)COC(c4c(OC)cccc4OC)OC3CCC2(C)C1C/C=C1/C(=O)OCC1O (stereo not given) | 77.3% |
| CC1=NC2=CC=CC3=NC(C(Cl)(Cl)Cl)=NC(=N1)N23 | 84.5% |
| COc1ccc(C2C(C#N)=C(N)Oc3c2ccc2ccccc32)cc1 (stereo not given) | 46.7% |
| N[C@H]1CN(C(=O)c2cc3cc(Br)c(F)c(F)c3[nH]2)C[C@@H]1O | 96.6% |
| CC(C)C1=CC2=C(C=O)C[C@@H]3[C@](C)(CCC[C@@]3(C)C(=O)OCC#CCN3CCCC3)[C@H]2CC1 | 85.2% |
| COc1ccc(Nc2ncccc2C(=O)NCc2cn(Cc3cccc(Oc4ccccc4)c3)nn2)c(OC)c1 | 44.5% |
| O=[N+]([O-])c1cccc(-c2nc3sccn3c2-c2ccnc(NCCCNS(=O)(=O)c3ccc(Cl)cc3)n2)c1 | 83.5% |
| Cc1nc2ncccc2nc1Nc1ccc(S(=O)(=O)Nc2ccccn2)cc1 | 88.5% |
| Cc1cccc(/C=N/Nc2cc(C)c3cccc(C)c3n2)n1 | 92.7% |
| CC(=O)Oc1csc(N(C(C)=O)c2cc(C(=O)O)cc(C(=O)O)c2)n1 | 97.2% |
| COc1ccc(/C=N\NC(=O)CN2CCN(c3cc4c(cc3F)c(=O)c(C(=O)N/N=C/c3ccc(OC)c(OC)c3)cn4C3CC3)CC2)cc1OC | -0.836% (active) |
| NC1=NN(O)C2=CC([N+](=O)[O-])C=CC2=N1 (stereo not given) | 119% |
| C=C[C@@H]1C[C@@H]2Cc3cc(Cl)ccc3N1O2 | 113% |

| SMILES | growth |
| --- | --- |
| CCCCN(CCCC)C(=N)c1ccnc2ccccc12 | 115% |
| O=C(O)C1CCCCN1c1nc(Cl)nc(Cl)n1 (stereo not given) | 102% |
| N=C(N)c1ccc(-c2ccc(-c3ccc(-c4cccs4)s3)s2)cc1 | 97.5% |
| O=C(c1ccccc1)C1OC1c1ccc([N+](=O)[O-])cc1 (stereo not given) | 95.3% |
| CCOC(=O)c1cc(C(=O)c2cc(OC)c(OC)c(OC)c2)n2c1ccc1ccccc12 | 35.1% |
| O=C(Nc1cccc(-n2cc(-c3ccncc3)c(-c3ccc(Cl)c(O)c3)n2)c1)c1ccc(N2CCOCC2)c(C(F)(F)F)c1 | 65.7% |
| C=C1CCC[C@]2(C)CCC[C@H](C)[C@@H](OC(C)=O)[C@@H]3OC(=O)C(=C)[C@@H]3C[C@H]1O2 | 88.9% |
| O=C(NCc1cn(Cc2cccc(Oc3ccccc3)c2)nn1)c1cccnc1Nc1ccc(F)cc1 | 72.9% |
| COc1cc(-c2nc(-c3nc4ccc(Cl)cc4[nH]3)cc3c2[nH]c2ccccc23)cc(OC)c1OC | 79.9% |
| O=C(O)Cc1cccc(=O)c(O)c1C(=O)O | 105% |
| CCCCCCCCC(C)OC(=O)c1nn(C(C)=O)c2ccccc12 (stereo not given) | 107% |
| O=C1/C(=C/c2ccccc2)CN(C(=O)CCN2CCC(=NO)CC2)C/C1=C\c1ccccc1 | -18.6% (active) |
| COc1ccc(-c2ccc(-c3ccc(C(=N)N)cn3)s2)cc1OC | 94.7% |
| COc1ccc(C2CC(c3ccc(OC)cc3OC)=NN2c2ccc(S(N)(=O)=O)cc2)cc1 (stereo not given) | 85.7% |
| COc1cc(C(=O)/C=C/c2c(C)n([O-])c3ccc(C(F)(F)F)cc3[n+]2=O)cc(OC)c1OC | 90.9% |
| c1cc2[nH]ncc2cc1-c1nc2ccc3[nH]ncc3c2c2c1CCC2 | 69.5% |
| Fc1ccc(Nc2ncnc3ccc(-c4cnc5[nH]ccc5c4)cc23)cc1Cl | 40.7% |
| Nc1nc(Nc2cc(Cl)cc(Cl)c2)nn1S(=O)(=O)c1ccc2ccccc2c1 | 78% |
| COc1cc(C(=O)/C=C/c2ccc3nc(-c4cc(F)cc(F)c4)sc3c2)cc(OC)c1OC | 98.3% |
| O=[N+]([O-])c1ccc(C(c2ccccc2)c2ccccc2)cc1 | 96.9% |
